High-throughput results deposited in PubChem by National Center for Advancing Translational Sciences (NCATS).
The list is not random: actives were taken first. Their share in the collection is about 3.2%.
pS6 MEF inh = mTORC1 pathway inhibition measured by phospho-rpS6; Potency, µM (highest dose often 38.3 µM), inactives show at the highest dose activity change, negative = inhibition, most hits filed as inhibitors; 0.78% of 44,000 active; Tsc2-/- p53-/- MEF, phospho-rpS6 immunofluorescence/PI, 24 h;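 also: potency is read from the fitted curve at half-maximal effect; plate controls were DMSO for no effect and rapamycin for full effect; nearly all actives have a fitted effect of over 50% in size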
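Cell-based qHTS: Tsc2-/- p53-/- MEF, 24 h cpd, 37 °C; fix/perm, anti-phospho-S6 Alexa-488 + PI; Acumen 488 nm scan; pS6/PI ratio, % positive cells; rapamycin 7.5 nM = inhibition ref; PI count = viability.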
PMP22 txn = modulates PMP22 transcription in S16 Schwann cells; S16 Pmp22-F2sN Schwann cells, FLuc/NLuc coincidence luminescence, 24 h; Potency, µM (series often up to 57.5 µM), for the others: top-dose activity change, negative = inhibition, actives largely listed as inhibitors; 2% of 43,000 active; active = clear falling dose curves in both reporters; inconclusive = both reporters move, but less clearly or upward; inactive = either reporter flat; the % is the NLuc reporter signal; also: potency is read from the fitted curve at half-maximal effect; % is scaled to controls: 0 for no effect and ±100 for the full control effect
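S16 Schwann cells carrying FLuc/NLuc coincidence reporter in the Pmp22 3' UTR treated with compound 24 h at 37C; FLuc then NLuc luminescence read sequentially by dual-luciferase reagents.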
p53null 32C tox = selectivity test: cytotoxicity in p53 null cells, permissive temperature; H1299-neo p53 null cells, ATP luminescence, 24 h, 32C; Potency, µM (top dose mostly 46.1 µM), for the others: top-dose activity change, negative = cytotoxicity, actives largely listed as cytotoxic; 0.62% of 55,000 active;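 also: potency is read from the fitted curve at half-maximal effect; 0% = DMSO only and -100% = full killing by 100 µM tamoxifen; nearly all actives have a fitted effect of over 55% in size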
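H1299-neo, 600 cells/well; overnight 37C; cpd up to 46 uM, 24 h at 32C; ATPlite luminescence after 20 min RT; normalized to DMSO (0%) and tamoxifen 100 uM (100% kill); Hill-fit AC50.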
S16 viability = cytotoxicity in S16 Pmp22-F2sN Schwann cells; S16 Pmp22-F2sN Schwann cells viability, CellTiter-Glo, 24 h; Potency, µM (titrated, usually from 57.5 µM), for inactives: at the highest dose activity change, negative = cytotoxicity, most hits filed as cytotoxic; 0.48% of 43,000 active; also: potency is read from the fitted curve at half-maximal effect; % is scaled to controls: 0 for no effect and ±100 for the full control effect; nearly all actives have a fitted effect of over 65% in size
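Seed 500-1,000 S16 Pmp22-F2sN cells per well in phenol-red-free DMEM with 10% heat-inactivated FBS; pin-add 23 nL compound; incubate 24 h at 37C; add CellTiter-Glo, wait 15 min protected from light; read luminescence.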
p53null 39C tox = selectivity test: cytotoxicity in p53 null cells, nonpermissive temperature. H1299 p53-null (neo) cells, 39C, ATPlite viability, 24 h. Potency, µM (titrated, usually from 46.1 µM), inactives show at the top dose activity, negative = cell killing, hits mostly cytotoxic. 0.97% of 55,000 active;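 also: potency is read from the fitted curve at half-maximal effect; 0% = DMSO only and -100% = full killing by 100 µM tamoxifen; nearly all actives have a fitted effect of over 50% in size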
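Temperature-shift cytotoxicity format: compound titrations on p53-null or A138V-expressing H1299 cells held 24 hr at 39C, cell ATP then measured, AC50 from Hill model.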
NLuc saturating = inhibits NanoLuc at saturating substrate, PMP22 counter-screen; Potency, µM (highest dose often 57.5 µM), for inactives: at the highest dose activity change, negative = inhibition, most hits filed as inhibitors; Secreted NLuc enzyme (filtered S16 cell medium), Nano-Glo luminescence; 4% of 690 active; shares compounds with PMP22 txn; AID 1508638; also: potency is read from the fitted curve at half-maximal effect; % is scaled to controls: 0 for no effect and ±100 for the full control effect
NLuc Km counter = NanoLuc inhibition at Km substrate, PMP22 artifact check | shares compounds with PMP22 txn | AID 1508639 | secreted NLuc enzyme, coelenterazine luminescence, Km conditions | Potency, µM (highest dose often 57.5 µM), for the others: at the top dose activity change, negative = inhibition, actives largely listed as inhibitors | 5% of 690 active; also: potency is read from the fitted curve at half-maximal effect; % is scaled to controls: 0 for no effect and ±100 for the full control effect
FLuc counter = firefly luciferase enzyme inhibition artifact for PMP22 screen | shares compounds with PMP22 txn | purified P. pyralis FLuc, luminescence, 10 min | Potency, µM (series often up to 57.5 µM), inactives show at the top dose activity, negative = inhibition, usual class: inhibitors | 690 tested, under 10 active | AID 1508640; also: % of control where 0% means no effect
Target sequence (P08659 whole entry, looked up): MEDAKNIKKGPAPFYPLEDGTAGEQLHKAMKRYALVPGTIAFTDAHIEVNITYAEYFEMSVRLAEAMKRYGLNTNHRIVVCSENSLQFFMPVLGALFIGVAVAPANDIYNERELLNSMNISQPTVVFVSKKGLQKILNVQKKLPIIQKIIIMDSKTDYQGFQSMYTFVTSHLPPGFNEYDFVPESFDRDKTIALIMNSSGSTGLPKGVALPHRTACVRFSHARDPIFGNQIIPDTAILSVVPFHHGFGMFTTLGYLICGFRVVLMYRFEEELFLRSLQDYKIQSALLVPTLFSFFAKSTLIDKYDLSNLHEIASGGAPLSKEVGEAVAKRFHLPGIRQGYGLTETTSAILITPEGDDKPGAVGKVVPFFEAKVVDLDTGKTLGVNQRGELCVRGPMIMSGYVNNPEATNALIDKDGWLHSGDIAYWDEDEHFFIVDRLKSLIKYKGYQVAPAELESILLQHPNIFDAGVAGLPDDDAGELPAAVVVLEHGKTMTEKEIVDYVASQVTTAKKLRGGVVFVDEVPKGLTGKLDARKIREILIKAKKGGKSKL
S16 viab conf = confirmation of cytotoxicity in S16 Pmp22-F2sN Schwann cells (luciferase reporters placed in the Pmp22 gene) | Potency, µM (titrated, usually from 57.5 µM), without a hit: at the top dose activity change, negative = viability loss, usual class: cytotoxic | S16 Schwann cells viability, CellTiter-Glo ATP luminescence, 24 h | shares compounds with PMP22 txn | 7% of 690 active | AID 1508641; also: potency is read from the fitted curve at half-maximal effect; % is scaled to controls: 0 for no effect and ±100 for the full control effect
PMP22 txn cnf = PMP22 transcription modulation, confirmatory | shares compounds with PMP22 txn | S16 Schwann cells Pmp22-F2sN, dual luciferase, 24 h | Potency, µM (top dose mostly 57.5 µM), for inactives: at the highest dose activity change, negative = inhibition, usual class: inhibitors | 22% of 690 active | AID 1508646; active = clear falling dose curves in both reporters; inconclusive = both reporters move, but less clearly or upward; inactive = either reporter flat; the % is the FLuc reporter signal; also: potency is read from the fitted curve at half-maximal effect
PMP22 HiBiT cnf = confirmation of modulators of rat PMP22 protein expression | shares compounds with PMP22 txn | S16 Schwann cells Pmp22-HiBiT, luminescence, 48 h | Potency, µM (series often up to 27.9 µM), for inactives: at the highest dose activity change, negative = inhibition, usual class: inhibitors | 95 tested, under 10 active | AID 1508647
Starred values were filed as active, the others as inactive; u = inconclusive; x = no result given; [ ] = dose if it differs, or a comment. Unless noted, calls follow the shape of the dose curve; as a rule, active = well fitted curve in the direction sought with a large enough effect; inconclusive = small, poorly fitted or top-dose-only effect, or another doubt; inactive = no such curve, though single readings can be large; an effect the other way counts as inactive or inconclusive.

SMILES | pS6 MEF inh | PMP22 txn | p53null 32C tox | S16 viability | p53null 39C tox | NLuc saturating | NLuc Km counter | FLuc counter | S16 viab conf | PMP22 txn cnf | others
CCN(CC)CCCNC(=O)c1ccc(Cn2c(=O)[nH]c3cc(OC)c(OC)cc3c2=O)cc1 | -1.0% | -26.9% | 4.3% | 2.0% | 17.0% | x | x | x | x | x
O=C(CCS(=O)(=O)c1nc(-c2ccc3c(c2)OCO3)cc(C(F)(F)F)n1)Nc1ccc(F)c(Cl)c1 | -3.9% | 13.4µM* | u | u | u | -14.7% | u | -7.5% | -15.8% | u
Cn1c(Cn2c(=O)sc3ccccc32)nnc1SCC(=O)NCC1CCCO1 (configuration not stated) | x | x | 2.4% | x | 19.8% | x | x | x | x | x
CCOc1ccccc1NC(=O)c1sc2nc(C)cc(C)c2c1N | 2.8% | u | -1.4% | -1.7% | 3.6% | x | x | x | x | x
COc1ccc(N(CC(=O)Nc2cc(Cl)ccc2C)S(=O)(=O)c2c(C)noc2C)cc1 | -17.3% | 13.5µM* | 20.4% | -4.5% | 45.8% | -8.4% | u | 1.0% | -8.1% | u | PMP22 HiBiT cnf=u
CCOc1ccc2oc(=O)cc(CN3CCN(Cc4ccc(F)cc4)CC3)c2c1 | -5.3% | 14.1µM* | -5.2% | u | -8.6% | -9.4% | 8.9% | -3.3% | -8.6% | -16.8%
O=C(Nc1nnc(-c2cc(Cl)ccc2Cl)o1)c1ccc2c(c1)OCCO2 | u | -3.5% | -4.7% | 5.6% | -41.0% | x | x | x | x | x
CCSc1nnc2c(n1)OC(c1ccc(C)cc1)N(C(C)=O)c1ccccc1-2 (configuration not stated) | -2.2% | u | 42.5% | -25.1% | -0.2% | u | -17.0% | 5.5% | -4.4% | -7.4%
O=S(=O)(c1ccc(-c2csc(=Nc3ccc(OC(F)(F)Cl)cc3)n2CCCO)cc1)N1CCCC1 | u | 15µM* | -4.5%[9.22 µM] | u | 22.3% | 0.4% | -1.6% | -9.7% | 21.7µM* | 19.3µM*
Cc1ccc(Nc2c3c(nc4ccccc24)CCC3)cc1F | -3.7% | 15.8µM* | 9.7% | -14.6% | u | -11.0% | u | 5.2% | -26.7% | u
CCc1ccc(S(=O)(=O)c2nnn3c2nc(N(CC)Cc2ccccc2)c2cc(Cl)ccc23)cc1 | -3.4% | 6.7µM* | 2.1% | -10.8% | -7.8% | -0.9% | 1.9% | 3.9% | 4.9% | -13.9%
COC(=O)CS(=O)(=O)c1nc2ccccc2nc1N1CCCCC1 | u | 11.3µM* | 12.7% | u | 32.4% | u | u | -10.0% | 29.2% | 9.93µM* | PMP22 HiBiT cnf=u
CCCCCS(=O)(=O)c1oc(-c2cccs2)nc1S(=O)(=O)c1ccc(C)cc1 | 3.7% | 13.4µM* | 19.0% | u | 8.5% | -8.9% | 2.4% | -2.0% | u | 17.2µM* | PMP22 HiBiT cnf=35.9%
